{"source": "PubChem BioAssay (NCATS)", "note": "Where “and” joins values, the source holds several entries; their conditions need not be identical. Identical values can stand only once. Records with an inconclusive call do not appear. Calls of active or inactive are those of the source. Calls come from the whole dose curve; as a rule, active = well fitted inhibition curve with a large enough effect; inconclusive = small, poorly fitted or top-dose-only effect; inactive = flat fitted curve, though single readings scatter."}
{"tested_on": "not listed separately", "assay": "qHTS Assay for Lipid Storage Modulators (AID 1519)", "conditions": "Drosophila S3 cells, BODIPY lipid droplet/cell ratio, laser cytometry; measured here: lipid channel max response; cells loaded with oleic acid", "procedure,_shortened": "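Cells seeded at 5,000 per well were treated with compounds over a concentration series and loaded with oleic acid (400 uM, as added). Lipid droplet fluorescence (488 nm excitation, 500-530 nm channel) was read by laser-scanning cytometry and normalized to 20 uM Triacsin C.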"}
{"smiles": "COCCn1c(=O)c(C)nc2cnc(Nc3ccccc3)nc21", "max response": "-10.4%"}
{"smiles": "C=C(C)[C@H]1CC=C(C)C(=O)C1", "max response": "-15.9%"}
{"smiles": "COc1cccc(Cn2c(=O)cnc3cnc(N4CCN(C)CC4)nc32)c1", "max response": "22.6%"}
{"smiles": "N#Cc1cccc(-c2ccc3ncnc(NCc4ccccc4)c3c2)c1", "max response": "2.9%"}
{"smiles": "COc1ncc2nc(-c3cccs3)c(=O)n(C)c2n1", "max response": "24.1%"}
{"smiles": "Cc1ccccc1-c1ccc2ncnc(N3CCN(C)CC3)c2c1", "max response": "-2.94%"}
{"smiles": "Oc1ccc2c(c1)OCC1(O)Cc3cc(O)c(O)cc3C21", "note": "(configuration not stated)", "max response": "-7.12%"}
{"smiles": "C[N+](C)(C)CC(O)CC(=O)O", "note": "(configuration not stated)", "max response": "21.4%"}
{"smiles": "COc1ccccc1-c1ccc2ncnc(Nc3ccccc3)c2c1", "max response": "-29%"}
{"smiles": "C=CC(C)(O)CCC=C(C)C", "note": "(configuration not stated)", "max response": "-25.1%"}
{"smiles": "O=c1cc(-c2ccc(O)cc2)oc2cc(O[C@H]3OC(CO)C(O)C(O)C3O)cc(O)c12", "note": "(some centres not stated)", "max response": "3.59%"}
{"smiles": "CN(C)CC/C=C1\\c2ccccc2CSc2ccccc21", "max response": "-19.8%"}
{"smiles": "COC(=O)C1=CO[C@@H](C)[C@H]2CN3CCc4c([nH]c5ccccc45)[C@@H]3C[C@H]12", "max response": "2.39% and -19.1%"}
{"smiles": "O=C(/C=C/c1ccc(O)c(O)c1)OC(Cc1ccc(O)c(O)c1)C(=O)O", "note": "(configuration not stated)", "max response": "18.1% and 1.39%"}
{"smiles": "N#Cc1ccccc1-c1ccc2ncnc(NCc3cccs3)c2c1", "max response": "-0.129%"}
{"smiles": "C=C[C@](C)(O)CCC=C(C)C", "max response": "20.7%"}
{"smiles": "COc1ccccc1CNc1ncnc2ccc(-c3cccc(C#N)c3)cc12", "max response": "-14.8%"}
{"smiles": "COc1ccccc1CNc1cc(-c2cccc(C#N)c2)ncn1", "max response": "4.55%"}
{"smiles": "C#C[C@]1(O)CCC2C3CCC4=C(CCC(=O)C4)C3CC[C@@]21C", "note": "(some centres not stated)", "max response": "3.32%"}
{"smiles": "CC(C)N1CCN(c2ccc(OC[C@@H]3CO[C@@](Cn4cncn4)(c4ccc(Cl)cc4Cl)O3)cc2)CC1", "max response": "-3.7%"}
{"smiles": "CC1(C)SC2C(NC(=O)Cc3ccccc3)C(=O)N2C1C(=O)O", "note": "(configuration not stated)", "max response": "23.9%"}
{"smiles": "Cc1nc2cnc(N3CCN(C)CC3)nc2n(C[C@H]2CCCO2)c1=O", "max response": "4.31%"}
{"smiles": "C=C(NC(=O)C(=C)NC(=O)c1csc(C2=NC3c4csc(n4)C4NC(=O)c5csc(n5)C(C(C)(O)C(C)O)NC(=O)C5CSC(=N5)C(=CC)NC(=O)C(C(C)O)NC(=O)c5csc(n5)C3(CC2)NC(=O)C(C)NC(=O)C(=C)NC(=O)C(C)NC(=O)C(C(C)CC)NC2C=Cc3c(C(C)O)cc(nc3C2O)C(=O)OC4C)n1)C(N)=O", "note": "(configuration not stated)", "max response": "5.44%"}
{"smiles": "COS(C)(=O)=O", "max response": "4.2%"}
{"smiles": "CC(C)(S)[C@H](N)C(=O)O", "max response": "19.3%"}
{"smiles": "NC(Cc1c[nH]c2ccccc12)C(=O)O", "note": "(configuration not stated)", "max response": "44.9%"}
{"smiles": "COc1cc2c(cc1OC)C1Cc3ccc(OC)c(OC)c3CN1CC2", "note": "(configuration not stated)", "max response": "22.2%"}
{"smiles": "FC(F)(F)c1ccccc1-c1ccc2ncnc(N3CCOCC3)c2c1", "max response": "23.6%"}
{"smiles": "CC12CC[C@@H]3c4ccc(OS(=O)(=O)O)cc4CC[C@H]3C1CCC2=O", "note": "(some centres not stated)", "max response": "-17.7%"}
{"smiles": "O=c1ccc2ccc(O)cc2o1", "max response": "19.2%"}
{"smiles": "COc1ccccc1-c1ccc2ncnc(NCCN3CCOCC3)c2c1", "max response": "-15.2%"}
{"smiles": "FC(F)(F)c1ccccc1-c1ccc2ncnc(NCc3cccs3)c2c1", "max response": "5.18%"}
{"smiles": "C[C@@H]1CCC[C@H](C)N1NC(=O)c1ccc(Cl)c(S(N)(=O)=O)c1", "max response": "17%"}
{"smiles": "COc1cccc(Cn2c(=O)c(C)nc3cnc(Nc4cccc(OC)c4)nc32)c1", "max response": "6.74%"}
{"smiles": "CN1C(CC(=O)c2ccccc2)CCCC1CC(O)c1ccccc1", "note": "(configuration not stated)", "max response": "12.2%"}
{"smiles": "COc1ccc2ccc(=O)oc2c1", "max response": "5.5%"}
{"smiles": "Cc1cnc(CNc2ncnc3ccc(-c4ccccc4C(F)(F)F)cc23)cn1", "max response": "7.96%"}
{"smiles": "O=C(Cc1cccs1)NC1C(=O)N2C(C(=O)[O-])=C(C[n+]3ccccc3)CSC12", "note": "(configuration not stated)", "max response": "28.7%"}
{"smiles": "CN1CCN(c2ccnc(-c3ccc(N(C)C)cc3)n2)CC1", "max response": "29.9%"}
{"biological_target": "Dual specificity protein kinase CLK4 (Homo sapiens) (UniProt Q9HAZ1)", "sequence (Q9HAZ1 whole entry, looked up)": "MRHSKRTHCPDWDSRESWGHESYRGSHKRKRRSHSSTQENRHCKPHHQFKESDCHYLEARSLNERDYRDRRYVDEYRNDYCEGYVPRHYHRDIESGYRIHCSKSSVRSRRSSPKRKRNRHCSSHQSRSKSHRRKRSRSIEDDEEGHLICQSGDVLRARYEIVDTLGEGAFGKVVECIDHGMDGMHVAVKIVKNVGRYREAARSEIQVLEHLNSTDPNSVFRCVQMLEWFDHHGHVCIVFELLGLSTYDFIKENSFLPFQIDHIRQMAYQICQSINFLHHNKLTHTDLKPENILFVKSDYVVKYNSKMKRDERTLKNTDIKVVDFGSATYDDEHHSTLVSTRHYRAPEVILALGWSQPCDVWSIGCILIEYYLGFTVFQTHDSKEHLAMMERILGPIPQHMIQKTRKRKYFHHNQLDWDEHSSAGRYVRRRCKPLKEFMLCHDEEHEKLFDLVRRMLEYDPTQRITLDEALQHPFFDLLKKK", "assay": "qHTS Assay for Inhibitors of CDC-like Kinase 4 (ADP-Glo Assay) (AID 1771); note: nearly all actives have a fitted effect of over 70% in size; note: potency is the fitted concentration of half-maximal effect; for activity change, negative = inhibition: % is set by controls: 0 for no effect and ±100 for the full control effect", "conditions": "recombinant CLK4, ADP-Glo luminescence; series mostly up to 80 µM; activity change, negative = inhibition: at the top concentration", "procedure,_shortened": "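25 nM Clk4 with 100 uM RS repeat peptide and 1 uM ATP (final) in buffer with 2 mM MgCl2, 0.5 mM EGTA, 2.5 mM DTT, 0.01% Triton X-100; 1 h at room temperature; ADP-Glo luminescence for ADP formed.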"}
{"smiles": "N#Cc1cccc(-c2ccc3ncnc(NCc4ccccc4)c3c2)c1", "Potency": "8.91 µM (active)"}
{"smiles": "Cc1ccccc1-c1ccc2ncnc(N3CCN(C)CC3)c2c1", "Potency": "31.6 µM (active)"}
{"smiles": "COc1ccccc1-c1ccc2ncnc(Nc3ccccc3)c2c1", "Potency": "15.8 µM (active)"}
{"smiles": "N#Cc1ccccc1-c1ccc2ncnc(NCc3cccs3)c2c1", "Potency": "3.16 µM (active)"}
{"smiles": "Cc1nc2cnc(N3CCN(C)CC3)nc2n(C[C@H]2CCCO2)c1=O", "activity change, negative = inhibition": "-1.74% (inactive)"}
{"smiles": "COc1ccccc1-c1ccc2ncnc(NCCN3CCOCC3)c2c1", "Potency": "17.8 µM (active)"}
{"biological_target": "Dual specificity protein kinase CLK4 (Homo sapiens) (UniProt Q9HAZ1)", "assay": "qHTS Assay for Inhibitors of CDC-like Kinase 4 (ADP-FP Assay) (AID 1795); note: % is set by controls: 0 for no effect and ±100 for the full control effect; nearly all actives have a fitted effect of over 60% in size", "conditions": "Transcreener ADP fluorescence polarization; series mostly up to 50 µM; activity change, negative = inhibition: at the top concentration", "procedure,_shortened": "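Kinase activity was followed as ADP output, converted from fluorescence polarization with a calibration curve. Reactions ran one hour at low ATP (1 uM) with RS peptide substrate.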"}
{"smiles": "COCCn1c(=O)c(C)nc2cnc(Nc3ccccc3)nc21", "activity change, negative = inhibition": "-12.2% (inactive)"}
{"smiles": "COc1cccc(Cn2c(=O)cnc3cnc(N4CCN(C)CC4)nc32)c1", "activity change, negative = inhibition": "3.22% (inactive)"}
{"smiles": "COc1ncc2nc(-c3cccs3)c(=O)n(C)c2n1", "activity change, negative = inhibition": "-2.31% (inactive)"}
{"smiles": "Cc1ccccc1-c1ccc2ncnc(N3CCN(C)CC3)c2c1", "activity change, negative = inhibition": "-18.9% (inactive)"}
{"smiles": "COc1ccccc1CNc1ncnc2ccc(-c3cccc(C#N)c3)cc12", "activity change, negative = inhibition": "-12.9% (inactive)"}
{"smiles": "COc1ccccc1CNc1cc(-c2cccc(C#N)c2)ncn1", "activity change, negative = inhibition": "-20.6% (inactive)"}
{"smiles": "Cc1nc2cnc(N3CCN(C)CC3)nc2n(C[C@H]2CCCO2)c1=O", "activity change, negative = inhibition": "3.06% (inactive)"}
{"smiles": "FC(F)(F)c1ccccc1-c1ccc2ncnc(N3CCOCC3)c2c1", "activity change, negative = inhibition": "-14.6% (inactive)"}
{"smiles": "FC(F)(F)c1ccccc1-c1ccc2ncnc(NCc3cccs3)c2c1", "activity change, negative = inhibition": "-14.2% (inactive)"}
{"smiles": "COc1cccc(Cn2c(=O)c(C)nc3cnc(Nc4cccc(OC)c4)nc32)c1", "activity change, negative = inhibition": "4.39% (inactive)"}
{"smiles": "Cc1cnc(CNc2ncnc3ccc(-c4ccccc4C(F)(F)F)cc23)cn1", "activity change, negative = inhibition": "-3.37% (inactive)"}
{"smiles": "CN1CCN(c2ccnc(-c3ccc(N(C)C)cc3)n2)CC1", "activity change, negative = inhibition": "-11.6% (inactive)"}
